# Reference: PubChem BioAssay
# Values without a mark were called inactive. No rule for the calls is given here.
# Biological target: Pantothenate synthetase (Mycobacterium tuberculosis (strain ATCC 25618 / H37Rv)) (UniProt P9WIL5)
# Assay: Recombinant Mtb pantothenate synthetase (PanC) inhibitors, coupled enzyme, confirmatory (AID 375);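 also: 0% = full reaction with vehicle and 100% = no enzyme background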
# Conditions: coupled enzyme assay; at 10 µM, active compounds read high
# Sequence of Pantothenate synthetase (Mycobacterium tuberculosis (strain ATCC 25618 / H37Rv)) (P9WIL5 whole entry, looked up): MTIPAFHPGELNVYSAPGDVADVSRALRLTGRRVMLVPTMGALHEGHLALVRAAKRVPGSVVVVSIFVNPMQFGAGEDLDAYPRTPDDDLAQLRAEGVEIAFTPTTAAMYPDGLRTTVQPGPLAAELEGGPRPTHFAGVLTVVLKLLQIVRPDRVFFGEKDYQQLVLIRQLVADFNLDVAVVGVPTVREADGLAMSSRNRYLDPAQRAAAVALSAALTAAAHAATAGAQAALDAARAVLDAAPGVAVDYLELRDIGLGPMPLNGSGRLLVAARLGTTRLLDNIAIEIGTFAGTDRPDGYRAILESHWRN
row,SMILES,inhibition [%]
1,O=C(OC1CCOC1=O)c1ccc2ccccc2n1 (centres undefined),4
2,C[N+]1=C2CCCCCN2C(O)(c2ccccc2)C1 (centres undefined),7
3,CCOc1ccc2[nH]c(=O)c(CN(Cc3nnnn3CCc3ccccc3)CC3CCCO3)cc2c1 (centres undefined),0
4,O=C(Nc1ccc(N2C(=O)C3C4C=CC(C4)C3C2=O)cc1)Nc1cccnc1 (centres undefined),0
5,CCOc1ccc(C(C)=O)cc1COc1ccc(-n2cnnn2)cc1,13
6,CCc1ccc(C2CC(c3ccccc3)n3ncnc3N2)cc1 (centres undefined),0
7,O=C(NC1CCCCC1)c1nc2c(nnn2Cc2ccccc2Cl)c(=O)[nH]1,0
8,CC[C@]1(O)C[C@@H]2CN(CCc3c([nH]c4ccccc34)[C@@](C(=O)OC)(c3cc4c(cc3OC)N(C)[C@H]3[C@@](O)(C(=O)OC)[C@H](OC(C)=O)[C@]5(CC)C=CCN6CC[C@]43[C@@H]65)C2)C1,0
9,CCN1C(=O)/C(=C/N(C)c2ccccc2)OC1=S,4
10,Cc1ccc(-c2cc(C(=O)Nc3cc(C)ccc3C)[nH]n2)c(O)c1,0
11,Cc1ccc(NC(=O)c2cc(S(=O)(=O)N3CCC4(CC3)OCCO4)ccc2F)cc1,0
12,O=C(C1CCC1)N1CCc2cc(S(=O)(=O)N3CCc4ccccc4C3)ccc21,7
13,COCCCNC(=O)CSc1nc2ccc(N3CCOCC3)cc2c(=O)n1CCc1ccccc1,0
14,COc1ccc(NC(=O)CC2CCCCC2)cc1OC,4
15,Cc1ccc(S(=O)(=O)N2CCN(C(=O)CN3CCOCC3)C2C(C)C)cc1 (centres undefined),0
16,O=C(CN1CCC(n2nnc3cc(F)ccc32)CC1)Nc1ccc2c(c1)CCC2,0
17,CC(c1ccco1)N(Cc1ccco1)C(=O)Nc1ccccc1 (centres undefined),0
18,CCn1c(SCC(N)=O)nc2c1c(=O)n(C)c(=O)n2C,0
19,COc1cccc(NC(=O)N2CCC(N3CCCCC3)CC2)c1,0
20,O=C(NC1(C(F)(F)F)NC(=O)N(Cc2ccco2)C1=O)c1cccnc1 (centres undefined),11
21,CCOC(=O)c1c(C)oc2c1c(C=NCc1ccccn1)c(O)c1ccccc12,3
22,O=C(CN(C(=O)CCNC(=O)c1ccco1)c1ccccc1)NC1CCCC1,2
23,CCCCCCCCNC(C)C(O)c1ccc(SC(C)C)cc1 (centres undefined),0
24,CC1CCCc2sc3nc(NCc4ccco4)n4ncnc4c3c21 (centres undefined),0
25,COc1ccc2cc(C(c3nnnn3C3CCCCC3)N3CCCCCC3)c3nnnn3c2c1 (centres undefined),3

row,SMILES,inhibition [%]
1,Clc1ccc(-n2nnnc2Sc2ncnc3sccc23)cc1,0
2,CC1(C)CC(=O)C2=C(C1)N(CC1CCCO1)C(=O)C2(O)C(F)(F)F (centres undefined),0
3,CC(C)(C)c1cc(C(=O)O)nn1-c1ccccc1,0
4,CN1CCc2c(sc3c2c(=O)n(-c2ccccc2)c2nnc(SCc4ccccc4)n32)C1,4
5,Cc1c(C(=O)Nc2cnccn2)oc2ccccc12,1
6,CC1=C(C(=O)OCc2ccccc2)C(c2ccc(C)o2)C2=C(CCCC2=O)N1 (centres undefined),4
7,COc1ccc(-c2nc(CSCC(=O)NCc3ccc4c(c3)OCO4)c(C)o2)cc1OC,0
8,CCCCc1c(O)nc(SCCN(C)C)n(-c2ccccc2)c1=O,0
9,CC1(C)CC(=O)C2=C(C1)OC(N)=C(C#N)C2C1CC=CCC1 (centres undefined),1
10,CCOC(=O)C1(c2ccccc2)NC(c2ccc(N(C)C)cc2)C2C(=O)N(C)C(=O)C21 (centres undefined),0
11,CCCCC(O)(C(NC=O)C(=O)OC)C(F)(F)F (centres undefined),2
12,CN(Cc1ccco1)C(=O)Cn1c(=O)oc2cc(S(=O)(=O)NCc3ccccc3)ccc21,0
13,CC(C)c1ccc(S(=O)(=O)N2CCN(C(=O)c3cccc(F)c3)CC2)cc1,8
14,CCOC(=O)C(NCc1ccccc1OC)(NC(C)=O)C(F)(F)F (centres undefined),0
15,Cn1nnnc1SCC(=O)NC1CCCCC1,0
16,O=C(O)CCC(=O)Nc1ccc(S(=O)(=O)Nc2nccs2)cc1,0
17,O=C1c2ccccc2C(Nc2ccc3c(c2)OCO3)N1Cc1ccc2c(c1)OCO2 (centres undefined),0
18,N=c1c(C(=O)NCc2ccccc2)cc2c(=O)n3ccccc3nc2n1Cc1ccco1,0
19,CCOc1nc(-c2ccccc2)ccc1-c1noc(-c2cccnc2)n1,0
20,Cc1ccc2c(c1)CCCN2C(=O)C1CCCO1 (centres undefined),5
21,O=C(Nc1cccc(C(F)(F)F)c1)c1cccnc1N1CCCC1,4
22,COc1ccc(OC)c(Nc2nc(-c3cccs3)cs2)c1,0
23,O=C1c2ccccc2NC(c2cccc(F)c2)N1Cc1ccco1 (centres undefined),0
24,Cc1ccc2cc(C#N)c(N3CCCC3)nc2c1C,4
25,c1ccc(-c2n[nH]c3ccccc23)cc1,0

row,SMILES,inhibition [%]
1,CCN1CCN(C(=O)c2ccc3c(=O)n(C4CCCC4)c(=S)[nH]c3c2)CC1,0
2,O=C1C2C3C=CC(C3)C2C(=O)N1Cc1ccccc1 (centres undefined),6
3,CCn1cc(C(=O)NCC2CCCO2)c(=O)c2cc(S(=O)(=O)N(C)C)ccc21 (centres undefined),0
4,O=c1c2nnn(Cc3ccc(Cl)cc3)c2ncn1Cc1ccc(F)cc1,0
5,Cc1coc(NC(=O)CSc2nc(-c3ccncc3)cc(C(F)(F)F)c2C#N)n1,0
6,COc1ccc(N(C)C(=O)CCS(=O)(=O)c2cccc3nonc23)c(OC)c1,0
7,CC1CCCC(N2CCN(C(=O)c3ccc(F)cc3)CC2)C1 (centres undefined),0
8,COCCn1c(SCC(=O)Nc2cccc(OC)c2)nnc1-c1ccccc1,4
9,Cc1ccccc1-c1nc(CN2CCC(C(=O)NCCCN3CCCC3)CC2)c(C)o1,0
10,O=C(O)c1[nH]c2ccc(Cl)cc2c1CC(=O)N1CCN(C(=O)c2ccco2)CC1,2
11,COc1ccc(C(C)=O)c(OC(=O)c2ccc(OC)c(OC)c2)c1,0
12,CN1CCN(C(=O)C2CCN(S(=O)(=O)c3ccc4c(c3)oc(=O)n4C)CC2)CC1,0
13,CCN(CC)C(=O)CSc1nc2ccccc2c(=O)n1CCC(=O)NCc1ccc(F)cc1,0
14,O=C(c1cnccn1)N(c1ccccc1)C1(C(=O)NC2CCCC2)CCCCC1,0
15,CC(=O)Nc1c(O)[nH]c2ccccc12,0
16,Nc1nc2ccc(OC(F)(F)F)cc2s1,7
17,CCOC(=O)c1c(C)[nH]c(C)c1C(=O)COC(=O)CNC(=O)c1ccc(OCC)cc1,0
18,COc1ccc(NC(=O)CCS(=O)(=O)c2ccc(OC)cc2)cc1,0
19,CC(NC(=O)COc1ccccc1)C(=O)NC1=NCCS1 (centres undefined),0
20,Cc1ccc(-n2ncc3c(=O)[nH]c(SCC(=O)N4CCN(c5ccccc5)CC4)nc32)cc1,0
21,Cc1ccc(C2c3c(oc4ccccc4c3=O)C(=O)N2c2nnc(C(C)C)s2)o1 (centres undefined),7
22,O=C(CCN1C(=O)C2C3C=CC(C3)C2C1=O)NC1CCCc2ccccc21 (centres undefined),1
23,Cc1csc(OCc2ccc(C#N)cc2)n1,0
24,Cc1cc(/C=N/n2cnnc2)c(C)n1-c1ccc(Cl)cc1Cl,1
25,NS(=O)(=O)c1ccc(C(=O)O)cc1,0

row,SMILES,inhibition [%]
1,CC(=O)Nc1cccc(OCC(O)Cn2cnc3ccccc32)c1 (centres undefined),0
2,COc1ccc(-c2nnc(SCC(=O)c3cc(C)n(Cc4cccs4)c3C)o2)cc1,0
3,CCN(CC)CCN1C(=O)Cn2c(C)c(C)c3cccc1c32,1
4,Cc1oc2c(CN3CCCC3)c(O)ccc2c(=O)c1-c1ccccc1,0
5,CS(=O)(=O)N1CCc2cc(S(=O)(=O)Nc3ccc4oc5c(c4c3)CCCC5)ccc21,3
6,Clc1cccc(-c2nn3c(Cn4cnc5ccccc54)nnc3s2)c1,0
7,CCc1cc(C)cc(OCCNC(=O)c2ncn[nH]2)c1,7
8,CCOC(=O)c1c(C)c(C(=O)NCC2CCCO2)c(C)n1C (centres undefined),7
9,CCCOC(=O)C1C2C=CC3(CN(c4cccc(Cl)c4)C(=O)C13)O2 (centres undefined),0
10,Cc1ccccc1CS(=O)(=O)CCC(=O)N1CCN(c2ccc(N3CCOCC3)nn2)CC1,9
11,COC(=O)c1ccc2c(=O)n(Cc3ccco3)c(SCC(=O)Nc3ccc(C)c(Cl)c3)nc2c1,2
12,c1ccc(-c2ccc(-c3ccccn3)nn2)nc1,8
13,CS(=O)(=O)N(CC(=O)Nc1ccc2c(c1)OCO2)Cc1ccc(Cl)cc1,0
14,CN(C)S(=O)(=O)Nc1ccc(Br)cc1F,0
15,CSc1cccc(NS(=O)(=O)c2ccccc2)c1,0
16,O=C(NC1(C(F)(F)F)C(=O)Nc2c1c(=O)[nH]c(=O)n2Cc1ccco1)C1CCCCC1 (centres undefined),0
17,CCOC(=O)C1=C(C)N(C)C(C)=C(C(=O)OCC)C1c1cccnc1,2
18,Cc1cc(=O)oc(C)c1C(=O)O,0
19,O=C(OCC(=O)N1CCCC1)c1cncc(Br)c1,1
20,Cn1c(Cc2ccccc2)nnc1SCC(=O)NC1CCCCC1,0
21,CCCCc1c(O)nc(N2CCN(Cc3ccccc3)CC2)[nH]c1=O,7
22,CCC(C)(C(=O)NC1CCCC1)N(C(=O)c1cnccn1)c1c(C)n(C)n(-c2ccccc2)c1=O (centres undefined),0
23,O=C(NC1CC2CCC1C2)C1COc2ccccc2O1 (centres undefined),0
24,CCCCCC1CC(CC#CCN2CCOCC2)C(=O)O1 (centres undefined),7
